Laboratory results as given in ChEMBL document CHEMBL4513135, “CO-ADD screening of IQOG CSIS (Spain) compounds”.
Results with a measured potency or affinity are listed apart.

Columns and labels:
Staphylococcus aureus = conditions: Concentration 32 ug.mL-1; ASSAY_TEST Inhibition of Bacterial Growth; detection method Absorption (OD600); MEDIA CAMHB; plate type 384well; NBS; CORNING #3640; time 18 hr
Escherichia coli = conditions: Concentration 32 ug.mL-1; ASSAY_TEST Inhibition of Bacterial Growth; detection method Absorption (OD600); MEDIA CAMHB; plate type 384well; NBS; CORNING #3640; time 18 hr

COc1ccc(C2c3c(nc4c(c3N)CCCC4)Oc3ccc4ccccc4c32)cc1OC (stereo not drawn) gave an Inhibition (Staphylococcus aureus) of 3.78% and an Inhibition (Escherichia coli) of 13.42%.
Cc1cnc(NC(=O)OC(C)(C)C)c(Br)c1 was tested, and the Inhibition (Staphylococcus aureus) was 34.57% and the Inhibition (Escherichia coli) was -15.12%.
Work on COc1cc(C2c3c(nc4c(c3N)CCC4)Oc3ccc4ccccc4c32)ccc1O (stereo not drawn) yielded an Inhibition (Staphylococcus aureus) of 11.79% and an Inhibition (Escherichia coli) of 11.06%.
C#CCNc1nc(N)c(C#N)cc1C#N showed an Inhibition (Staphylococcus aureus) of -1.17% and an Inhibition (Escherichia coli) of -11.19%.
Cl.NNN1CCc2ccccc21 showed an Inhibition (Staphylococcus aureus) of 25.31% and an Inhibition (Escherichia coli) of 10.83%.
In the case of COC(=O)/C(=C/c1ccc(O)cc1)NC(=O)c1ccccc1, the Inhibition (Staphylococcus aureus) is reported as 4.82% and the Inhibition (Escherichia coli) is reported as 15.96%.
Compound COc1ccc(-c2cc(-c3cc4c(C)cc(C)cc4nc3Cl)cc(=O)[nH]2)cc1 has an Inhibition (Staphylococcus aureus) of 21.85% and an Inhibition (Escherichia coli) of -16.03%.
With COc1ccc(-c2cc(-c3cc4c(OC)ccc(OC)c4nc3Cl)cc(=O)[nH]2)cc1 the Inhibition (Staphylococcus aureus) was 22.4% and the Inhibition (Escherichia coli) was -10.79%.
C#CCn1c(N)c(C#N)c2cc(O)ccc21 was tested, and the Inhibition (Staphylococcus aureus) was 28.27% and the Inhibition (Escherichia coli) was -2.03%.
COc1ccc(C2c3c(ccc4ccccc34)OC(=NBr)C2(Br)C#N)cc1 (stereo not drawn) showed an Inhibition (Staphylococcus aureus) of 37.33% and an Inhibition (Escherichia coli) of -19.75%.
C#CCN(C)c1nc(NCCCC2CCN(Cc3ccccc3)CC2)c(C#N)cc1C#N gave an Inhibition (Staphylococcus aureus) of 1.12% and an Inhibition (Escherichia coli) of -10.35%.
O=C(Cc1c[nH]c2ccccc12)NNCc1ccccc1 showed an Inhibition (Staphylococcus aureus) of -6.19% and an Inhibition (Escherichia coli) of -10.21%.
Cn1c(CNNC(=O)c2ccco2)cc2ccccc21 was tested, and the Inhibition (Staphylococcus aureus) was 1.86% and the Inhibition (Escherichia coli) was 21.64%.
CC(=O)Nc1nc(Cl)c(C#N)c(-c2ccccc2)c1C#N was tested, and the Inhibition (Staphylococcus aureus) was 21.15% and the Inhibition (Escherichia coli) was -6.98%.
